Test results as given in PubChem BioAssay (NCI).
Compounds without any hit were thinned out: in the full panel of roughly 79,000, 15% have a hit. Calls of active or inactive are those of the source. No stated cut-off is given here; in the data, active means growth inhibition above about 70%; inactive means the rest.

Legend:
[1] = NCI Yeast Anticancer Drug Screen. Data for the rad52 strain (AID 147);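 further: 0% = growth of vehicle-treated control cultures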; details: S. cerevisiae rad52 mutant growth inhibition, hits give high values
Procedure, shortened: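 DNA repair-defective yeast; compound exposure; growth scored against vehicle controls.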

[2] = NCI Yeast Anticancer Drug Screen. Data for the wt1 strain (AID 149);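 further: 0% = growth of vehicle-treated wt1 cultures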; details: S. cerevisiae wt1 strain (SPY 50644) growth inhibition, hits give high values
Procedure, shortened: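 Yeast wt1 strain exposed to compounds; growth inhibition measured relative to vehicle-treated controls.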

[3] = NCI Yeast Anticancer Drug Screen. Data for the rad50EPP+ strain (AID 151);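 further: 0% = growth of vehicle-treated control cultures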; details: S. cerevisiae rad50 mutant strain, hits give high values
Procedure, shortened: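 rad50EPP+ yeast treated with test compounds. Readout: growth vs vehicle control.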

[4] = NCI Yeast Anticancer Drug Screen. Data for the mgt1 strain (AID 153); details: S. cerevisiae mgt1 mutant growth inhibition, hits give high values
Procedure, shortened: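 Growth inhibition relative to vehicle controls was scored for the mgt1 yeast strain after compound exposure.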

[5] = NCI Yeast Anticancer Drug Screen. Data for the rad50 strain (AID 155);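 further: 0% = growth of vehicle-only cultures of the same strain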; details: S. cerevisiae rad50 strain growth inhibition, hits give high values
Procedure, shortened: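 Yeast carrying a defined DNA repair defect were exposed to test compounds, and growth was compared with vehicle-treated controls to give percent inhibition.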

[6] = NCI Yeast Anticancer Drug Screen. Data for the mec2-1 strain (AID 157); details: S. cerevisiae mec2-1 strain, hits give high values
Procedure, shortened: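 Growth inhibition is read against vehicle-treated controls after compound exposure of the mec2-1 yeast strain, which is defective in DNA damage repair or cell cycle control.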

[7] = NCI Yeast Anticancer Drug Screen. Data for the rad14 strain (AID 159);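 further: 0% = growth of vehicle-treated control cultures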; details: S. cerevisiae rad14 strain growth inhibition, hits give high values
Procedure, shortened: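 Yeast cells carrying a defined DNA-repair defect were exposed to compounds, and growth inhibition was calculated relative to vehicle-treated control cultures.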

[8] = NCI Yeast Anticancer Drug Screen. Data for the sgs1 mgt1 strain (AID 161);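 further: 0% = growth of cultures given vehicle only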; details: S. cerevisiae sgs1 mgt1 strain, hits give high values
Procedure, shortened: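 Percent growth inhibition was derived by comparing compound-exposed mutant yeast with vehicle-exposed cultures. The strain carries alterations in DNA damage repair.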

[9] = NCI Yeast Anticancer Drug Screen. Data for the CLN2oe strain (AID 163);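 further: 0% = growth of vehicle-only control cultures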; details: S. cerevisiae CLN2oe strain, hits give high values
Procedure, shortened: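 Compound-treated yeast; growth vs vehicle ctrl = % inhibition. Genetically altered strain (cell-cycle control).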

[10] = NCI Yeast Anticancer Drug Screen. Data for the cln2 rad14 strain (AID 165);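 further: 0% = growth equal to vehicle treated cultures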; details: S. cerevisiae cln2 rad14 strain, hits give high values
Procedure, shortened: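 Growth inhibition, relative to vehicle-treated controls, is the read-out. The test organism is a yeast strain with defined genetic alterations, cln2 rad14.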

[11] = NCI Yeast Anticancer Drug Screen. Data for the bub3 strain (AID 167); details: S. cerevisiae bub3 mutant strain, hits give high values
Procedure, shortened: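 Compounds were applied to a genetically altered yeast strain carrying a cell-cycle control defect. Growth inhibition was scored against vehicle-treated controls.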

[12] = NCI Yeast Anticancer Drug Screen. Data for the wt2 strain (AID 169);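 further: 0% = growth of vehicle-treated yeast cultures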; details: S. cerevisiae wt2 strain growth inhibition, hits give high values
Procedure, shortened: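 Compound exposure of yeast; growth compared with vehicle controls; inhibition reported.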

[13] = NCI Yeast Anticancer Drug Screen. Data for the mlh1 strain (AID 171);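 further: 0% = growth of vehicle-treated control cultures of the same strain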; details: S. cerevisiae mlh1 strain growth inhibition, hits give high values
Procedure, shortened: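 Compounds are applied to a genetically altered yeast strain, and its growth is compared with that of vehicle-treated cultures to give percent inhibition.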

[14] = NCI Yeast Anticancer Drug Screen. Data for the sgs1 strain (AID 173);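 further: 0% = growth of vehicle-only control cultures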; details: S. cerevisiae sgs1 mutant, hits give high values
Procedure, shortened: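 Compounds applied to genetically altered yeast; growth compared with vehicle-treated cultures to give % inhibition.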

[15] = NCI Yeast Anticancer Drug Screen. Data for the mlh1 rad18 strain (AID 175); details: S. cerevisiae mlh1 rad18 strain growth inhibition, hits give high values
Procedure, shortened: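 Cells of a genetically altered yeast strain, deficient in DNA damage repair, were treated with compound. Their growth was then compared with that of vehicle-treated cultures to give inhibition.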

[16] = NCI Yeast Anticancer Drug Screen. Data for the rad18 strain (AID 177); details: S. cerevisiae rad18 mutant growth inhibition, hits give high values
Procedure, shortened: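 Compounds are applied to a repair-deficient yeast strain, and growth is compared with that of vehicle-treated cultures to give percent inhibition.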

[17] = at 5.0 µM (retest, dose inferred, filed as 0.5)
[18] = at 50.0 µM (retest, dose inferred, filed as 5.0)

Measured: growth inhibition

Cc1ccc([N+](=O)[O-])c2c(NCCC[N+](C)(C)[O-])c3ccccc3nc12
inactive: [1]; at 1.2 µM -8% | [1]; at 3.7 µM -4% | [1]; at 11.0 µM 8% | [1]; at 33.0 µM 47% | [2]; at 1.2 µM -5% | [2]; at 3.7 µM 0% | [2]; at 11.0 µM 2% | [2]; at 33.0 µM 2% | [2]; at 100.0 µM 2% | [3]; at 1.2 µM -9% | [3]; at 3.7 µM -10% | [3]; at 11.0 µM -6% | [3]; at 33.0 µM 8% | [3]; at 100.0 µM 54% | [4]; at 1.2 µM -2% | [4]; at 3.7 µM 0% | [4]; at 11.0 µM -6% | [4]; at 33.0 µM 5% | [4]; at 100.0 µM 1% | [5]; at 1.2 µM 4% | [5]; at 3.7 µM 7% | [5]; [17] -16% | [5]; at 11.0 µM 3% | [5]; at 33.0 µM 38% | [5]; [18] 44% | [5]; at 50.0 µM 61.2% | [6]; at 1.2 µM -15% | [6]; at 3.7 µM -10% | [6]; [17] 11% | [6]; at 11.0 µM -14% | [6]; at 33.0 µM -1% | [6]; [18] 64% | [6]; at 50.0 µM 1.6% | [7]; at 1.2 µM 11% | [7]; at 3.7 µM 15% | [7]; at 11.0 µM 43% | [8]; [17] 6% | [8]; [18] 62% | [8]; at 50.0 µM 56.8% | [9]; at 1.2 µM -16% | [9]; at 3.7 µM -9% | [9]; at 11.0 µM -17% | [9]; at 33.0 µM -21% | [9]; at 100.0 µM 10% | [10]; [17] 18% | [11]; at 1.2 µM -11% | [11]; at 3.7 µM -4% | [11]; [17] -22% | [11]; at 11.0 µM -20% | [11]; at 33.0 µM -13% | [11]; [18] 3% | [11]; at 50.0 µM -36% | [11]; at 100.0 µM -17% | [12]; at 1.2 µM 0% | [12]; at 3.7 µM -4% | [12]; at 11.0 µM 4% | [12]; at 33.0 µM 8% | [12]; at 100.0 µM 10% | [13]; at 1.2 µM 26% | [13]; at 3.7 µM 11% | [13]; at 11.0 µM 10% | [13]; at 33.0 µM -12% | [13]; at 100.0 µM 27% | [14]; at 1.2 µM -7% | [14]; at 3.7 µM 6% | [14]; at 11.0 µM 31% | [14]; at 33.0 µM 66% | [15]; [17] 31% | [15]; at 50.0 µM 45.1% | [16]; at 1.2 µM 22%
active: [1]; at 100.0 µM 85% | [5]; at 100.0 µM 81% | [6]; at 100.0 µM 82% | [7]; at 33.0 µM 91% | [7]; at 100.0 µM 96% | [10]; [18] 91% | [10]; at 50.0 µM 77.8% | [14]; at 100.0 µM 81% | [15]; [18] 82% | [16]; at 3.7 µM 76% | [16]; at 11.0 µM 90% | [16]; at 33.0 µM 94% | [16]; at 100.0 µM 94%

CC1(C2CC2)C(C#N)(C#N)C1(C#N)C#N
active: [1]; at 100.0 µM 78% | [5]; [18] 91% | [5]; at 100.0 µM 91% | [6]; at 100.0 µM 84% | [8]; [18] 70% | [11]; [18] 81% | [11]; at 100.0 µM 84% | [13]; at 100.0 µM 84% | [14]; at 100.0 µM 94% | [15]; [18] 89% | [15]; at 50.0 µM 70.9% | [16]; at 100.0 µM 87%
inactive: [1]; at 1.2 µM 2% | [1]; at 3.7 µM 10% | [1]; at 11.0 µM 22% | [1]; at 33.0 µM 45% | [2]; at 1.2 µM -2% | [2]; at 3.7 µM -2% | [2]; at 11.0 µM 5% | [2]; at 33.0 µM 19% | [2]; at 100.0 µM 48% | [3]; at 1.2 µM -1% | [3]; at 3.7 µM 2% | [3]; at 11.0 µM 1% | [3]; at 33.0 µM 9% | [3]; at 100.0 µM 9% | [4]; at 1.2 µM -1% | [4]; at 3.7 µM -2% | [4]; at 11.0 µM 1% | [4]; at 33.0 µM 16% | [4]; at 100.0 µM 63% | [5]; at 1.2 µM -1% | [5]; at 3.7 µM 3% | [5]; [17] -106% | [5]; at 11.0 µM 25% | [5]; at 33.0 µM 66% | [5]; at 50.0 µM 38.1% | [6]; at 1.2 µM 4% | [6]; at 3.7 µM 2% | [6]; [17] -39% | [6]; at 11.0 µM 33% | [6]; at 33.0 µM 36% | [6]; [18] 57% | [6]; at 50.0 µM 41.9% | [7]; at 1.2 µM 4% | [7]; at 3.7 µM 7% | [7]; at 11.0 µM 16% | [7]; at 33.0 µM 29% | [7]; at 100.0 µM 66% | [8]; [17] -48% | [8]; at 50.0 µM 51% | [9]; at 1.2 µM -2% | [9]; at 3.7 µM 8% | [9]; at 11.0 µM 16% | [9]; at 33.0 µM 21% | [9]; at 100.0 µM 53% | [10]; [17] -50% | [10]; [18] 7% | [10]; at 50.0 µM 16.3% | [11]; at 1.2 µM -7% | [11]; at 3.7 µM -2% | [11]; [17] -57% | [11]; at 11.0 µM 19% | [11]; at 33.0 µM 49% | [11]; at 50.0 µM 39.8% | [12]; at 1.2 µM -1% | [12]; at 3.7 µM -2% | [12]; at 11.0 µM -1% | [12]; at 33.0 µM 15% | [12]; at 100.0 µM 69% | [13]; at 1.2 µM 4% | [13]; at 3.7 µM -9% | [13]; at 11.0 µM 9% | [13]; at 33.0 µM 31% | [14]; at 1.2 µM -1% | [14]; at 3.7 µM 6% | [14]; at 11.0 µM 23% | [14]; at 33.0 µM 60% | [15]; [17] -96% | [16]; at 1.2 µM 4% | [16]; at 3.7 µM 9% | [16]; at 11.0 µM 22% | [16]; at 33.0 µM 53%

O=C1C=C(Br)C(=O)c2ccccc21
active: [1]; at 11.0 µM 94% | [1]; at 33.0 µM 99% | [1]; at 100.0 µM 99% | [2]; at 11.0 µM 73% | [2]; at 33.0 µM 99% | [2]; at 100.0 µM 99% | [3]; at 11.0 µM 95% | [3]; at 33.0 µM 99% | [3]; at 100.0 µM 98% | [4]; at 11.0 µM 96% | [4]; at 33.0 µM 99% | [4]; at 100.0 µM 99% | [5]; at 11.0 µM 98% | [5]; at 33.0 µM 99% | [5]; [18] 99% | [5]; at 50.0 µM 99.2% | [5]; at 100.0 µM 99%
inactive: [1]; at 1.2 µM 6% | [1]; at 3.7 µM 19% | [2]; at 1.2 µM 10% | [2]; at 3.7 µM 23% | [3]; at 1.2 µM 19% | [3]; at 3.7 µM 39% | [4]; at 1.2 µM 11% | [4]; at 3.7 µM 18% | [5]; at 1.2 µM 9% | [5]; at 3.7 µM 46% | [5]; [17] 27% | [6]; at 1.2 µM 17% | [6]; at 3.7 µM 37%
